Measured values reported in PubChem BioAssay (Tox21).
Records with an inconclusive call do not appear. Active and inactive are the calls of the source. Unless noted, calls follow the shape of the dose curve; as a rule, active = well fitted curve in the direction sought with a large enough effect in the repeat runs; inconclusive = weak or mixed curves; inactive = no such curve, though single readings can be large; an effect the other way counts as inactive or inconclusive.

Key:
[1] = qHTS assay to test for compound auto fluorescence at 535 nm (green) in HEK293 cells (AID 720680)
[2] = qHTS assay to test for compound auto fluorescence at 460 nm (blue) in HEK293 cell free culture (AID 720681)
In short: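 Test compounds were pinned into cell-free culture medium (DMEM with 10% FBS) and fluorescence was read directly at Ex/Em 405/460 nm. Signals were expressed as fluorescence equivalents of triamterene, with DMSO vehicle as control.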

[3] = qHTS assay to test for compound auto fluorescence at 535 nm (green) in HEK293 cell free culture (AID 720682)
In short: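 Each library compound, or DMSO control, is added by pintool to medium alone, comprising DMEM and 10% FBS. Emission at 535 nm following 485 nm excitation is quantified against fluorescein.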

[4] = qHTS assay to test for compound auto fluorescence at 590 nm (red) in HEK293 cell free culture (AID 720683)
In short: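 Tox21 10K library compounds were pinned into cell-free DMEM with 10% FBS and fluorescence was read at excitation 540 nm. Activity is expressed as Rose Bengal sodium equivalency.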

[5] = qHTS assay to test for compound auto fluorescence at 590 nm (red) in HepG2 cell free culture (AID 720684)
In short: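 Ex 540 / Em 590 nm read of compound in cell-free MEM (10% FBS). Rose Bengal sodium reference.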

[6] = qHTS assay to test for compound auto fluorescence at 460 nm (blue) in HepG2 cell free culture (AID 720685)
In short: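 Cell-free plates of MEM plus 10% FBS received 23 nL compound or DMSO vehicle; blue-channel (405/460 nm) intensity scored against triamterene as reference fluorophore.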

[7] = qHTS assay to test for compound auto fluorescence at 535 nm (green) in HepG2 cell free culture (AID 720686)
[8] = qHTS assay to test for compound auto fluorescence at 460 nm (blue) in HepG2 cells (AID 720687)
In short: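 Cells (2,000/well in MEM with 10% FBS) attached overnight at 37 C, then were exposed to compound or DMSO for 1 hr at 37 C, 5% CO2. Fluorescence read at Ex/Em 405/460 nm, expressed as triamterene-equivalent signal.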

[9] = qHTS assay to identify small molecule antagonists of the glucocorticoid receptor (GR) signaling pathway - cell viability counter screen (AID 720693); also: nearly all actives have a fitted effect of over 55% in size
[10] = qHTS assay for identifying genotoxic compounds that show differential cytotoxicity against isogenic chicken DT40 cell lines with known DNA damage response pathways - wild type cell line (AID 743012); also: nearly all actives have a fitted effect of over 60% in size; also: potency is read from the fitted curve at half-maximal effect
In short: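 Endpoint: CellTiter-Glo luminescence, 30 min RT. Cells: wild type DT40, 300/well. Exposure: compounds in DMSO, 40 h, 37 C/5% CO2, after ~0.5 h pre-incubation.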

[11] = qHTS assay for identifying genotoxic compounds that show differential cytotoxicity against isogenic chicken DT40 cell lines with known DNA damage response pathways - Rad54/Ku70 mutant cell line (AID 743015); also: nearly all actives have a fitted effect of over 60% in size; also: potency is read from the fitted curve at half-maximal effect
[12] = qHTS assay to identify small molecule antagonists of the androgen receptor (AR) signaling pathway - cell viability counter screen (AID 743033; also: nearly all actives have a fitted effect of over 45% in size)
[13] = qHTS assay for identifying genotoxic compounds that show differential cytotoxicity against isogenic chicken DT40 cell lines with known DNA damage response pathways - Rev3 mutant cell line (AID 743014); also: nearly all actives have a fitted effect of over 55% in size; also: potency is read from the fitted curve at half-maximal effect
[14] = target: Androgen receptor (Homo sapiens) (UniProt P10275); assay: qHTS assay to identify small molecule agonists of the androgen receptor (AR) signaling pathway (AID 743036; active = well fitted activation curve with a large enough effect in the signal ratio in the repeat runs, with a control signal flat, not every such curve was filed as active; the % refers to the signal ratio)
In short: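 Following a 4 h settling period, AR-UAS-bla HEK293 cells were dosed with compounds for 16 h at 37C. A 2 h room-temperature incubation with LiveBLAzer B/G FRET substrate preceded the fluorescence measurement.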

[15] = target: Androgen receptor (Homo sapiens) (UniProt P10275); assay: qHTS assay to identify small molecule agonists of the androgen receptor (AR) signaling pathway using the MDA cell line (AID 743040; also: nearly all actives have a fitted effect of over 20% in size)
In short: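 Cell-based luciferase reporter: MDA-kb2, MMTV promoter (AR + GR response elements). 16 h compound exposure at 37C; ONE-Glo, 30 min RT, luminescence.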

[16] = qHTS assay to identify small molecule antagonists of the androgen receptor (AR) signaling pathway using the MDA cell line - cell viability counter screen (AID 743041; also: nearly all actives have a fitted effect of over 45% in size)
In short: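 In this qHTS counter assay, fluorescence intensity after CellTiter-Fluor addition indicated viability of MDA-kb2 AR-luc cells given compounds and R1881 for 16 h at 37C.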

[17] = target: Androgen receptor (Homo sapiens) (UniProt P10275); assay: qHTS assay to identify small molecule antagonists of the androgen receptor (AR) signaling pathway using the MDA cell line (AID 743042; also: nearly all actives have a fitted effect of over 55% in size)
In short: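 MDA-kb2 cells (human breast carcinoma, stably carrying an MMTV-luciferase reporter responsive to AR and GR) were plated at 3,000 cells/well and preincubated 5 hr at 37C, then given compound plus R1881 agonist for 16 h. ONE-Glo luminescence was read.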

[18] = target: Glucocorticoid receptor (Homo sapiens) (UniProt P04150); assay: qHTS assay to identify small molecule agonists of the glucocorticoid receptor (GR) signaling pathway (AID 720691; active = well fitted activation curve with a large enough effect in the signal ratio in the repeat runs, not every such curve was filed as active; the % refers to the signal ratio)
In short: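 Measures GR pathway activation through a GRE-beta-lactamase reporter stably integrated in HeLa cells, with 18 h compound treatment at 37 C and fluorescence detection using a FRET substrate.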

[19] = target: Glucocorticoid receptor (Homo sapiens) (UniProt P04150); assay: qHTS assay to identify small molecule antagonists of the glucocorticoid receptor (GR) signaling pathway (AID 720692; active = well fitted inhibition curve with a large enough effect in the signal ratio in the repeat runs, not every such curve was filed as active; the % refers to the signal ratio)
In short: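 Tox21 10K library screened in concentration-response for blockade of dexamethasone (5 nM final)-induced GRE-bla reporter activity in HeLa cells; 18 h treatment, fluorescence read.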

[20] = target: Androgen receptor (Homo sapiens) (UniProt P10275); assay: qHTS assay to identify small molecule antagonists of the androgen receptor (AR) signaling pathway (AID 743035; active = well fitted inhibition curve with a large enough effect in the signal ratio in the repeat runs, not every such curve was filed as active; the % refers to the signal ratio)
In short: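 R1881 agonist challenge of a HEK293 UAS-beta-lactamase AR reporter line in the presence of compound (16 h, 37C); signal taken as FRET fluorescence after 2 h with LiveBLAzer B/G substrate at room temperature.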
% is scaled to controls: 0 for no effect and ±100 for the full control effect.

Sequence of Androgen receptor (Homo sapiens) (P10275 whole entry, looked up): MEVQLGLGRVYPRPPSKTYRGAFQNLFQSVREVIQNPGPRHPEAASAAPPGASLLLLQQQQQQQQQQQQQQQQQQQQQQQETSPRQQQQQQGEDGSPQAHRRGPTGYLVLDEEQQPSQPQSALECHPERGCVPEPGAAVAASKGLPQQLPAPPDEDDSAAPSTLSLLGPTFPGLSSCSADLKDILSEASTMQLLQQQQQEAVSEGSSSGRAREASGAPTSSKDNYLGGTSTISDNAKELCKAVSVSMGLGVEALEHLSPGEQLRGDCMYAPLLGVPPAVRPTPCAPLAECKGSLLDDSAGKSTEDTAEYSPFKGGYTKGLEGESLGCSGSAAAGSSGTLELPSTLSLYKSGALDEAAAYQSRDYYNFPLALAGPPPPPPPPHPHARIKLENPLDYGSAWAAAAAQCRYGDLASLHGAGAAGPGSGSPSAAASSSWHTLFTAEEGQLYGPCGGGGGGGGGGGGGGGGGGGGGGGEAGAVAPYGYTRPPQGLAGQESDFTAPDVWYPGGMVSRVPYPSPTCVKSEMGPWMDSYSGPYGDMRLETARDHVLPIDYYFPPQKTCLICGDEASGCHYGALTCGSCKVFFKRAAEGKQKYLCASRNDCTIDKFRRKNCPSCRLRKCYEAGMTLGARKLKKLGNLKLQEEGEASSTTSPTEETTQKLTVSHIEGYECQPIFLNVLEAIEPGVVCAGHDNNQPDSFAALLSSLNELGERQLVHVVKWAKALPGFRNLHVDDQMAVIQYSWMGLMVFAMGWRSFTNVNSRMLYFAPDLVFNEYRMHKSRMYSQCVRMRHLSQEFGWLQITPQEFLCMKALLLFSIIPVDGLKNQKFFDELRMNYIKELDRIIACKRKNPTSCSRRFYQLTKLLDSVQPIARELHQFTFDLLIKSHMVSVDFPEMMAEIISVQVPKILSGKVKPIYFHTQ
Sequence of Glucocorticoid receptor (Homo sapiens) (P04150 whole entry, looked up): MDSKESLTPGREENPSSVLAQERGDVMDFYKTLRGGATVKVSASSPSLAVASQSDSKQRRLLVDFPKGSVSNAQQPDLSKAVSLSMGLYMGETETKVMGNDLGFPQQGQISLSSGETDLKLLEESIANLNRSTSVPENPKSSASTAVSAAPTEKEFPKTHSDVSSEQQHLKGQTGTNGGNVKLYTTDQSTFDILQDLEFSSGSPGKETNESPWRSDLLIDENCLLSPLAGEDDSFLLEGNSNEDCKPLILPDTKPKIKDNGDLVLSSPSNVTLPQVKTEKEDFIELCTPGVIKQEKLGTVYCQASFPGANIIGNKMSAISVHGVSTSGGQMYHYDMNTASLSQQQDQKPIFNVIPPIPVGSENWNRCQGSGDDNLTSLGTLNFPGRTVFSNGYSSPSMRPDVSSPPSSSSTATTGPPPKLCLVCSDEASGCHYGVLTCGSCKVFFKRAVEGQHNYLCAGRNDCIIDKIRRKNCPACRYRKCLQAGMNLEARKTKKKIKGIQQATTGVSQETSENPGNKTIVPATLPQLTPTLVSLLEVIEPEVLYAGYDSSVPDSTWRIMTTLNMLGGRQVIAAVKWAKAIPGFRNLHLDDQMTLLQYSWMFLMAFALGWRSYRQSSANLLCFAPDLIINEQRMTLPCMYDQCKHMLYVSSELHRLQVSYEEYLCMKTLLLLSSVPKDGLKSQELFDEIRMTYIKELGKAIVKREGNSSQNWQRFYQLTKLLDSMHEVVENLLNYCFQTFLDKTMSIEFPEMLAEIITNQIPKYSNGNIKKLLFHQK

CCCCCC(CO)CCC (stereo unspecified)
inactive: outcome [1] | Potency [2] | outcome [3] | outcome [4] | outcome [5] | Potency [6] | outcome [7] | Potency [8] | Potency [9] | Potency [10] | Potency [11] | Potency [12]

O=C(NS(=O)(=O)/C=C/c1cccs1)c1ccc(F)cc1Br
inactive: outcome [1] | Potency [2] | outcome [3] | outcome [4] | outcome [5] | Potency [6] | outcome [7] | Potency [8] | Potency [9] | Potency [10] | Potency [13] | Potency [11] | Potency [12] | outcome [14] | Potency [15] | Potency [16] | Potency [17]

O=S1(=O)N=C(O)c2ccccc21
inactive: outcome [1] | Potency [2] | outcome [3] | outcome [4] | outcome [5] | Potency [6] | outcome [7] | Potency [8] | Potency [10] | Potency [13] | Potency [11] | Potency [12] | Potency [16]

CN(C)CCCNCCCN
inactive: outcome [1] | Potency [2] | outcome [3] | outcome [4] | outcome [5] | outcome [7] | Potency [8] | Potency [18] | Potency [19] | Potency [9] | Potency [10] | Potency [12] | Potency [16]

COC(=O)CSc1cc(N=c2sc(=O)n3n2CCCC3)c(F)cc1Cl
inactive: outcome [1] | Potency [2] | outcome [3] | outcome [4] | outcome [5] | Potency [6] | Potency [18] | Potency [12] | Potency [15] | Potency [16] | Potency [17]

CCOc1ccc2[nH]cc(C(=O)NCc3ccccc3)c(=O)c2n1
inactive: outcome [1] | Potency [2] | outcome [3] | outcome [4] | outcome [5] | Potency [6] | Potency [8] | Potency [9] | Potency [16]
active: Potency [10] 43.3 µM | Potency [13] 48.6 µM | Potency [11] 24.3 µM

CN(C)CCCOc1nn(Cc2ccccc2)c2ccccc12
inactive: fluorescence, % of fluorescein [1] 0.0226% [at 18.6 µM] | fluorescence, % of fluorescent control [2] -0.101% [at 18.6 µM] | activity change [3] -0.0035% [at 18.6 µM] | fluorescence, % of fluorescent control [4] 0.117% [at 18.6 µM] | fluorescence, % of Rose Bengal [5] -0.0465% [at 18.6 µM] | fluorescence, % of fluorescein control [7] 0.0194% [at 18.6 µM] | fluorescence, % of fluorescent control [8] -0.0064% [at 18.6 µM] | Potency [18] | Potency [19] | Potency [9] | Potency [12] | Potency [16]
active: Potency [10] 12.7 µM | Potency [13] 12.7 µM | Potency [11] 11.4 µM

c1ccc(CNCc2ccccc2)cc1
active: Potency [10] 54.5 µM | Potency [13] 30.6 µM | Potency [11] 43.3 µM
inactive: outcome [1] | Potency [2] | outcome [3] | outcome [4] | outcome [5] | Potency [6] | Potency [8] | Potency [18] | Potency [12] | Potency [16]

CC(C)(C)C(=O)OCOP(=O)(COCCn1cnc2c(N)ncnc21)OCOC(=O)C(C)(C)C
inactive: outcome [1] | Potency [2] | outcome [3] | outcome [4] | outcome [5] | Potency [6] | Potency [18] | Potency [19] | Potency [12] | Potency [16]

CCN1CCC[C@H]1CNC(=O)c1c(OC)ccc(Br)c1OC
inactive: outcome [1] | Potency [2] | outcome [3] | outcome [4] | outcome [5] | Potency [6] | outcome [7] | Potency [9] | Potency [10] | Potency [11] | Potency [12] | Potency [16]

CC(=O)SCc1ccco1
inactive: outcome [1] | Potency [2] | outcome [3] | outcome [4] | outcome [5] | Potency [6] | outcome [7] | Potency [19] | Potency [9] | Potency [10] | Potency [13] | Potency [11] | Potency [12] | Potency [20] | outcome [14] | Potency [15] | Potency [16] | Potency [17]
